Inconclusive results are not listed. Where a structure was tested more than once in an assay, its records may differ in their call. The source made the active and inactive calls. Rule for the calls: active = hit-call score of the fitted dose curve at least 0.9, where 1 is the maximum; inconclusive = response in the unintended direction; inactive = score below 0.9.

Sequence of human Matrix Metalloproteinase-9 (MMP9), MMP9 (gene 4318) (P14780 whole entry, looked up): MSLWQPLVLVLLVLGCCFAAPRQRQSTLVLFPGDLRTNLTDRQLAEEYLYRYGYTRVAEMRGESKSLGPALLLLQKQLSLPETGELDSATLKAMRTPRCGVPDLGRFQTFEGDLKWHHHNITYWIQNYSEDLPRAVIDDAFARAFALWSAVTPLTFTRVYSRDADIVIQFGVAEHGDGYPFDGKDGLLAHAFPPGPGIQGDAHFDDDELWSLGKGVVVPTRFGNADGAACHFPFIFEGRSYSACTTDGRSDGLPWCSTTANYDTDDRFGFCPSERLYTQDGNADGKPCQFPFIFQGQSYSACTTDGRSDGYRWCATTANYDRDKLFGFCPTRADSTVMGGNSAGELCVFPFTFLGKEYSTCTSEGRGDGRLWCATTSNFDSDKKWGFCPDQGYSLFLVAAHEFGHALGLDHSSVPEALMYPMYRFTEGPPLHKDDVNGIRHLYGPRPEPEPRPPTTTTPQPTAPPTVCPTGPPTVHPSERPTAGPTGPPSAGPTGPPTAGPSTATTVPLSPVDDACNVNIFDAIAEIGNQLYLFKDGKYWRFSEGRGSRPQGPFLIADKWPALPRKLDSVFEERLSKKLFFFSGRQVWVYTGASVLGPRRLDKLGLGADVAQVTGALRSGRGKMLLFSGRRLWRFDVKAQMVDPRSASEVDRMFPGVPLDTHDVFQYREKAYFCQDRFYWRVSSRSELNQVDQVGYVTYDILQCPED
Sequence of human Phosphoinositide 3-kinase alpha (PI3Ka), PIK3CA (gene 5290) (P42336 whole entry, looked up): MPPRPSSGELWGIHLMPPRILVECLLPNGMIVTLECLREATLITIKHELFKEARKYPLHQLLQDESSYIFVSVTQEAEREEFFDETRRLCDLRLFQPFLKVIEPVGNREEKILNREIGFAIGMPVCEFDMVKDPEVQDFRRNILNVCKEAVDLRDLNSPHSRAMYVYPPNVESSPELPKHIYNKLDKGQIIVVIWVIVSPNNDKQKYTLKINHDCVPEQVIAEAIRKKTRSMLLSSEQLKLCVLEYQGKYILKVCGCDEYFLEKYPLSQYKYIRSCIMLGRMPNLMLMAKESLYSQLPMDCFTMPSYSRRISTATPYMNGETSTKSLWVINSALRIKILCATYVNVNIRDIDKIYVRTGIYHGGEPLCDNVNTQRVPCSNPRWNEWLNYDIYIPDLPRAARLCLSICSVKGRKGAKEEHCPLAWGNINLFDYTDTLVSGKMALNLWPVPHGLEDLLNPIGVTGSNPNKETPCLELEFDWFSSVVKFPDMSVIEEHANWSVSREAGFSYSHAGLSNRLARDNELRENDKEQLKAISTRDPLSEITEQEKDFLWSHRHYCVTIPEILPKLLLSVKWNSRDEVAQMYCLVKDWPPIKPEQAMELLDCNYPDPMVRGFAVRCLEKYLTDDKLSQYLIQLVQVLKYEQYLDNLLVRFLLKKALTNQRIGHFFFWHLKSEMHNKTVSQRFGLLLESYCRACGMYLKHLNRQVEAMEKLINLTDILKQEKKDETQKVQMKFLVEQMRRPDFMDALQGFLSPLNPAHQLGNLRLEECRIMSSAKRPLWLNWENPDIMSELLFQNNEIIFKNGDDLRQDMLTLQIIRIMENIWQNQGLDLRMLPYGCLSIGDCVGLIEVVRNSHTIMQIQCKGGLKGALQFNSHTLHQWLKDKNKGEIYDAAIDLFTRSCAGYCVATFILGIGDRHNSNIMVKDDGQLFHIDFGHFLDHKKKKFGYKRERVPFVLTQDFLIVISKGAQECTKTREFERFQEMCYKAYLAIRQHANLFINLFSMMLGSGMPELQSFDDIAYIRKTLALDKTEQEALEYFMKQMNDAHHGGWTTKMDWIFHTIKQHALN
Sequence of human Phosphodiesterase 10 (PDE10), PDE10A (gene 10846) (Q9Y233 whole entry, looked up): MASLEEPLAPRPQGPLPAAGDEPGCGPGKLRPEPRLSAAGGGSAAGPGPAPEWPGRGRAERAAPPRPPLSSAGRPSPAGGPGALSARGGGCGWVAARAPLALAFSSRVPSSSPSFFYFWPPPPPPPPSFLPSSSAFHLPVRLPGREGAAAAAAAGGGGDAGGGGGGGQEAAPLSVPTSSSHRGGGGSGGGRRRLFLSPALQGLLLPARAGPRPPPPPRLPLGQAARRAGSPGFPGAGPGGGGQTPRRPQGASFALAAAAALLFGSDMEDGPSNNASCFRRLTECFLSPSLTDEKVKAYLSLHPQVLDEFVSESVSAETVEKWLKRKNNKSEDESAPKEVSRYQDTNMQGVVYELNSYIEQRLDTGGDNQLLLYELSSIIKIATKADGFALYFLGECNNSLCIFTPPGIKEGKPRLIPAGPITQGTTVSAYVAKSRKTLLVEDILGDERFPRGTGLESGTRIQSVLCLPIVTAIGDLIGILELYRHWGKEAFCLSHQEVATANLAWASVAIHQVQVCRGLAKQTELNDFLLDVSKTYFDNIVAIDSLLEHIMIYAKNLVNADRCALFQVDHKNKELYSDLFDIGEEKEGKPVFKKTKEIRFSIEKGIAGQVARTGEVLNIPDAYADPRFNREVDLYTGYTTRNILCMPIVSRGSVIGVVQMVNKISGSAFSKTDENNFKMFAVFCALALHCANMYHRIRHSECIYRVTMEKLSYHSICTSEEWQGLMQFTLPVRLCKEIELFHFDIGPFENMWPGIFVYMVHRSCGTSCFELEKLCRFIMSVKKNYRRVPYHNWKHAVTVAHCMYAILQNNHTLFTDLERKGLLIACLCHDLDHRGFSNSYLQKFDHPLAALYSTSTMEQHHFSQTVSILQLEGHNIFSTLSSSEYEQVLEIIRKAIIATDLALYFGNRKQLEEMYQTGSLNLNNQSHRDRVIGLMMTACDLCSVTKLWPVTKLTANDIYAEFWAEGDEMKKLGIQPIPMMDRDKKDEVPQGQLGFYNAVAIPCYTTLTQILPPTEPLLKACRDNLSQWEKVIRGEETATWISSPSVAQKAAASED

The first experiment addresses human Matrix Metalloproteinase-9 (MMP9), MMP9 (gene 4318) (UniProt P14780). In words: NVS_ENZ_hMMP9: NovaScreen (NVS) Enzymatic Assay for human Matrix Metalloproteinase-9 (MMP9) (AID 2283190).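 Note: cell-free recombinant MMP9 protease activity read by fluorescent substrate signal; active means inhibition seen as loss of fluorescence signal versus DMSO.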 In short, it runs like this:
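Cell-free fluorescence-intensity enzyme activity assay using extracted protein, read 1 h after dosing. Loss of signal versus DMSO baseline indicates inhibition; primary screen in duplicate at 25 uM, actives followed up in concentration series.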
One may read the AC50 as the concentration at which the activity in the assay is half-maximal. For the molecule `CCN1CCC2(CC1)COc1cc3c(cc12)N(C(=O)c1ccc(-c2ccc(-c4nnc(C)o4)cc2C)cc1)CC3`, the AC50 is 4.37 µM (active).

For `Nc1ccc(-c2ccc(N)c(Cl)c2)cc1Cl`, the AC50 was 0.597 µM (active).

As for `CN(C)P(=O)(N(C)C)N(C)C`, the AC50 was 6.94 µM (active).

With `O=C(OC1CCCCC1)c1ccccc1C(=O)OC1CCCCC1`, the AC50 is 1.86 µM (active).

Consider `Nc1cccc(Cl)c1`, for which the AC50 is 0.226 µM (active).

For `Clc1ccc(C2(Cn3cncn3)CC(Br)CO2)c(Cl)c1` (stereo not given), the molecule was called inactive.

As to `CCOC(=O)/C=C(C)/C=C/C[C@@H](C)CCCC(C)C`, the molecule was classed as inactive.

For the molecule `NC(=S)Nc1ccccc1`, the concentration at half-maximal activity (AC50) was 29.4 µM (active).

As for `COc1cc(-c2ccc(N)c(OC)c2)ccc1N`, the AC50 is 15.7 µM (active) and the call was inactive.

For `ClC1=C(Cl)[C@]2(Cl)[C@H]3[C@H]([C@H]4C=C[C@H]3C4)[C@@]1(Cl)C2(Cl)Cl`, the AC50 was 102 µM (active).

In a further experiment the target is human Phosphodiesterase 5 (PDE5), PDE5A (gene 8654) (UniProt O76074). The experiment in a line: NVS_ENZ_hPDE5: NovaScreen (NVS) Enzymatic Assay for human Phosphodiesterase 5 (PDE5) (AID 2283194). The method, boiled down:
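Screening began in duplicate at 25 uM, with actives taken into concentration-response. Enzyme activity of recombinant PDE5 toward its substrate was measured at 1 h by fluorescence mobility-shift detection, relative to DMSO controls.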
Turning to `CCN1CCC2(CC1)COc1cc3c(cc12)N(C(=O)c1ccc(-c2ccc(-c4nnc(C)o4)cc2C)cc1)CC3`, the result was inactive.

On to `CC(=O)[O][Hg][c]1ccccc1`, for which the molecule was classed as inactive.

For the molecule `CC(C)(C)CC(C)(C)c1ccc(O)cc1`, the outcome was inactive.

A further experiment addresses human Phosphodiesterase 10 (PDE10), PDE10A (gene 10846) (UniProt Q9Y233). The experiment in a line: NVS_ENZ_hPDE10: NovaScreen (NVS) Enzymatic Assay for human Phosphodiesterase 10 (PDE10) (AID 2283195). The method, boiled down:
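Fluorescence readout after mobility-shift separation of substrate and product, 1 h reaction with recombinant human enzyme. Single-concentration duplicates at 25 uM, then concentration-response up to 50 uM for chemicals reaching threshold; DMSO baseline.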
In the case of `COc1cccc(C=O)c1`, the call was inactive.

As for `Nc1ccc(Cl)cc1C(=O)c1ccccc1`, the result was inactive.

`ClCCBr`: the outcome was inactive.

In the case of `Nc1cccc2ccccc12`, the AC50 is 9.86 µM (active).

As for `ClC1=C(Cl)[C@]2(Cl)[C@@H]3[C@@H](Cl)[C@@H](Cl)C[C@@H]3[C@@]1(Cl)C2(Cl)Cl`, the molecule was called inactive.

As to `CN(CCCC(=O)c1cccnc1)N=O`, the outcome was inactive.

`O=Cc1cccc(Oc2ccccc2)c1`: the outcome was inactive.

On to `Nc1ncc([N+](=O)[O-])s1`, for which the molecule was classed as inactive.

For the molecule `CC(Br)C(=O)O` (stereo not given), the outcome was inactive.

With `CC(C)c1ccc(CO)cc1`, the molecule was classed as inactive.

Take `CCCCC(CC)CO[N+](=O)[O-]` (stereo not given): the molecule was called inactive.

As to `O=C(Cl)c1ccc(Cl)cc1`, the call was inactive.

For the next experiment, the target named is human Phosphoinositide 3-kinase alpha (PI3Ka), PIK3CA (gene 5290) (UniProt P42336). The experiment in a line: NVS_ENZ_hPI3Ka: NovaScreen (NVS) Enzymatic Assay for human Phosphoinositide 3-kinase alpha (PI3Ka) (AID 2283196). The method, boiled down:
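Enzyme activity as fluorescence after mobility-shift separation of substrate and product, 1 h reaction, recombinant human PI3Kα; concentration-response to 50 uM max for chemicals passing a 25 uM duplicate screen.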
In the case of `COP(=S)(OC)Oc1c(Cl)cc(C)cc1Cl`, the call was inactive.

In the case of `COP(=S)(OC)Oc1cc(Cl)c(Cl)cc1Cl`, the molecule was classed as inactive.

Regarding `Nc1ccc(-c2ccc(N)c(Cl)c2)cc1Cl`, the molecule was called inactive.

For `Cc1ccccc1N`, the call was inactive.

For the molecule `C(=NC1CCCCC1)=NC1CCCCC1`, the result was inactive.

For `ClCCBr`, the AC50 is 383 nM (active).

With `CCNc1nc(NC(C)(C)C)nc(SC)n1`, the result was inactive.

For the molecule `O=[N+]([O-])c1ccc2c3c(cccc13)CC2`, the molecule was called inactive.

As for `CC(C)C1CCC(Cc2ccc(Cl)cc2)C1(O)Cn1cncn1` (stereo not given), the outcome was inactive.
